Columns and labels:
Assay in all cases: log2 ratio of Biotin-Ahx-Ub-VS probe labelling (fragment/DMSO); higher = less target engagement (more negative = stronger competition), active = hit call of the paper (q ≤ 0.05, log2 ratio ≤ -1)
Settings in all cases: compound concentration: 200 uM; treatment time: 3 h
USP19 = target: T1, USP19 (UniProt O94966)
T1 sequence (whole entry): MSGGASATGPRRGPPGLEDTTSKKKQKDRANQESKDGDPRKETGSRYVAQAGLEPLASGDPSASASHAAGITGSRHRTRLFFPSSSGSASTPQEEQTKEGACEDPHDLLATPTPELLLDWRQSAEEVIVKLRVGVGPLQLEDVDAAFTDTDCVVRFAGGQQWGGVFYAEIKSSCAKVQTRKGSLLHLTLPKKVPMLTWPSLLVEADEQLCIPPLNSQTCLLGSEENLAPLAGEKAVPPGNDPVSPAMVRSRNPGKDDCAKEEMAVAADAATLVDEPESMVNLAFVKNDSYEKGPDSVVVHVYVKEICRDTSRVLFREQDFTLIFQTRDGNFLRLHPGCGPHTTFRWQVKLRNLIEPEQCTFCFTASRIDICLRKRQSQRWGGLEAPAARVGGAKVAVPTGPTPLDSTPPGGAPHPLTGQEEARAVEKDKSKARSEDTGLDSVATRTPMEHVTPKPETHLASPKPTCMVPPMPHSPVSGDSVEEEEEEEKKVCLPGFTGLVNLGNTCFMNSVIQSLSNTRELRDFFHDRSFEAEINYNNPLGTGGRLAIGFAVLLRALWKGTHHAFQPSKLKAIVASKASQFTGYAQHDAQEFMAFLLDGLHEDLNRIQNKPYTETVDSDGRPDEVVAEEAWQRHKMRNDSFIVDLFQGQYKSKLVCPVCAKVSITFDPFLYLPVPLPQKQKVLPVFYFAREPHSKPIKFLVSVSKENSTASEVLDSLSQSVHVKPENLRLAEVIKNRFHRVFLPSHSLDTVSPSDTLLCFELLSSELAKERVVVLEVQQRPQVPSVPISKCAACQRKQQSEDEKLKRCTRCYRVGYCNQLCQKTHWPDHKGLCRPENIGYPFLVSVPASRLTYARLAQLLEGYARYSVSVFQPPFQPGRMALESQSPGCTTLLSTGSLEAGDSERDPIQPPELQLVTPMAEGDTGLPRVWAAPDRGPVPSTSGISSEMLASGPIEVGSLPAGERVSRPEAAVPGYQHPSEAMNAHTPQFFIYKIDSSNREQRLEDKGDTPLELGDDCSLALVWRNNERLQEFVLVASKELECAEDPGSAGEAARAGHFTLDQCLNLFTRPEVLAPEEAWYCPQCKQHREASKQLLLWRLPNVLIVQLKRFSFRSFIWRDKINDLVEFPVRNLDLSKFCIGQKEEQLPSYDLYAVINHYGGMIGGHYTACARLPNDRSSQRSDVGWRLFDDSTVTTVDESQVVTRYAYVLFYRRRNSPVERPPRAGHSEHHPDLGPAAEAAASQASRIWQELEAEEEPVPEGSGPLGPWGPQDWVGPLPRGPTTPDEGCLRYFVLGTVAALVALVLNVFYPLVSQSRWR
Method in brief: (§1)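 Triplicate samples of HEK293T lysate, 495 µg each, received fragment at 200 µM or vehicle for 3 h, followed by Biotin-Ahx-Ub-VS (0.5 µM final) for 1 h. After NeutrAvidin enrichment of labelled DUBs and LysC/trypsin digestion, peptides were run by diaPASEF LC-MS/MS. The values are average log2 fragment/vehicle ratios from global-median-normalised Spectronaut label-free quantities, tested by unpaired t-test on proteins having ≥2 unique peptides.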

USP24 = USP24 (UniProt Q9UPU5)
Chain of USP24 (Q9UPU5 whole entry): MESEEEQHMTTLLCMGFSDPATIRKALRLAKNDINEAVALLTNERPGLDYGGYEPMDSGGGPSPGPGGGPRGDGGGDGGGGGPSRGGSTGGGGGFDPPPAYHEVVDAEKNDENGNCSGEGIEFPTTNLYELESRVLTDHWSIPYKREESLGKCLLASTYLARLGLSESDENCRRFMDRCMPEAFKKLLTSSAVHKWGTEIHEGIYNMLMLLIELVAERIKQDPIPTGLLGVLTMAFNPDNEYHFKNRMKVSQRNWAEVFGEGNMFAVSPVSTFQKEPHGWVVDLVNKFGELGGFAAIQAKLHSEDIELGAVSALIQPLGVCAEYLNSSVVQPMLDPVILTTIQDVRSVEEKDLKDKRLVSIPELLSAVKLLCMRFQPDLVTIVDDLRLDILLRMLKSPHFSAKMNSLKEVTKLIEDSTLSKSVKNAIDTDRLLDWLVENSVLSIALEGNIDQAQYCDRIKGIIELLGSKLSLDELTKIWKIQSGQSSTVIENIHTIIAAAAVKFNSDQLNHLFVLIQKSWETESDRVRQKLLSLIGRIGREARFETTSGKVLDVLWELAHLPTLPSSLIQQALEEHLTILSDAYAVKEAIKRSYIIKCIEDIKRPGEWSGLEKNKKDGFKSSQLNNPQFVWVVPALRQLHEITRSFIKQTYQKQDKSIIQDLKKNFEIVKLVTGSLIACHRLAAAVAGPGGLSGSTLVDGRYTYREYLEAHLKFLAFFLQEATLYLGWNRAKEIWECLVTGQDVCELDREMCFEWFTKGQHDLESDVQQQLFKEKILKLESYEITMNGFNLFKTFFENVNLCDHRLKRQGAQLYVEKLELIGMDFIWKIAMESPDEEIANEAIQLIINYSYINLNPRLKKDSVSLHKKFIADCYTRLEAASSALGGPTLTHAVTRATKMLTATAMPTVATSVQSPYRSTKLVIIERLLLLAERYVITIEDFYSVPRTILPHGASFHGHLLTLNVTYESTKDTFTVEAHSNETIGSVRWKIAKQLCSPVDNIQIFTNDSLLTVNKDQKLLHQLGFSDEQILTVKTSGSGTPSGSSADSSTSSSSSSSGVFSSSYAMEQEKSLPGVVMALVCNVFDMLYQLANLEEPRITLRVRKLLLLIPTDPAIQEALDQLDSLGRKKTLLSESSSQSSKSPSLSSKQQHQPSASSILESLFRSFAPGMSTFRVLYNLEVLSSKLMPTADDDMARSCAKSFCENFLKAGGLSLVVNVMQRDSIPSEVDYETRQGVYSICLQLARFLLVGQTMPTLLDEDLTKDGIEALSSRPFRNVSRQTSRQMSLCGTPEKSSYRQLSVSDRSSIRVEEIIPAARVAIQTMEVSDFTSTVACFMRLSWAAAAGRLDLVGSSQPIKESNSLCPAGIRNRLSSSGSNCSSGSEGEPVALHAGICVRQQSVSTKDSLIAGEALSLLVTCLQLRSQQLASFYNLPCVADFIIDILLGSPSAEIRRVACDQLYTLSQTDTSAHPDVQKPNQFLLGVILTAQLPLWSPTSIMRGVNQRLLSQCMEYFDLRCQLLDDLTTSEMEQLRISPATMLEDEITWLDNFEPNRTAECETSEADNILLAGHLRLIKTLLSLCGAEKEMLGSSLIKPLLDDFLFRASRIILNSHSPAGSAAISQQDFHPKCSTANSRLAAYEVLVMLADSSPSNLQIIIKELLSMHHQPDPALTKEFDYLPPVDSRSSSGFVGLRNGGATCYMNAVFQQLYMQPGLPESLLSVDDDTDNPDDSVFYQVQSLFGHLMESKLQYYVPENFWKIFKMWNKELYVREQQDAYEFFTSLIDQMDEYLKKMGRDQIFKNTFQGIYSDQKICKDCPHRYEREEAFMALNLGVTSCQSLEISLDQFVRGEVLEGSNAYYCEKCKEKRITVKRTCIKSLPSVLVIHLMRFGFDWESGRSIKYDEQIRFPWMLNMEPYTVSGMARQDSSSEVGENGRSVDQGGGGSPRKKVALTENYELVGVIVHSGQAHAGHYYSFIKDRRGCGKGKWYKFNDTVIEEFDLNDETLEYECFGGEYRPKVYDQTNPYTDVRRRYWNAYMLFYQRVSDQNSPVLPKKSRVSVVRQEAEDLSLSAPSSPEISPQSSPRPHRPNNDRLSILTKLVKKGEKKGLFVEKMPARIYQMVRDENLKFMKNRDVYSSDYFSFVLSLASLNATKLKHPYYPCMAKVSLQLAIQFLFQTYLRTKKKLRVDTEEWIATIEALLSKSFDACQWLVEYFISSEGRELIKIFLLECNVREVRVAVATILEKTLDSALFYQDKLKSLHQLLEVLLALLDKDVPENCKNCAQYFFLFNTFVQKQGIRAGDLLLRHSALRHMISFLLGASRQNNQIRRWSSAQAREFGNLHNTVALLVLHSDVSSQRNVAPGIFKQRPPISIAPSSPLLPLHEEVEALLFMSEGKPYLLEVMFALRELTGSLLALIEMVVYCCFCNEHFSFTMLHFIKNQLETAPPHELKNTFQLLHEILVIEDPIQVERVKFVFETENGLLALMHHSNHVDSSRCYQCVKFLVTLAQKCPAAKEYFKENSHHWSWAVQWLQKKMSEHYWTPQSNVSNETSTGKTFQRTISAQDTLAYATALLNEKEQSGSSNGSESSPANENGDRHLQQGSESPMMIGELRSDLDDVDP
Method in brief: as §1

USP25 = target: T2, USP25 (UniProt Q9UHP3)
T2 sequence (whole entry): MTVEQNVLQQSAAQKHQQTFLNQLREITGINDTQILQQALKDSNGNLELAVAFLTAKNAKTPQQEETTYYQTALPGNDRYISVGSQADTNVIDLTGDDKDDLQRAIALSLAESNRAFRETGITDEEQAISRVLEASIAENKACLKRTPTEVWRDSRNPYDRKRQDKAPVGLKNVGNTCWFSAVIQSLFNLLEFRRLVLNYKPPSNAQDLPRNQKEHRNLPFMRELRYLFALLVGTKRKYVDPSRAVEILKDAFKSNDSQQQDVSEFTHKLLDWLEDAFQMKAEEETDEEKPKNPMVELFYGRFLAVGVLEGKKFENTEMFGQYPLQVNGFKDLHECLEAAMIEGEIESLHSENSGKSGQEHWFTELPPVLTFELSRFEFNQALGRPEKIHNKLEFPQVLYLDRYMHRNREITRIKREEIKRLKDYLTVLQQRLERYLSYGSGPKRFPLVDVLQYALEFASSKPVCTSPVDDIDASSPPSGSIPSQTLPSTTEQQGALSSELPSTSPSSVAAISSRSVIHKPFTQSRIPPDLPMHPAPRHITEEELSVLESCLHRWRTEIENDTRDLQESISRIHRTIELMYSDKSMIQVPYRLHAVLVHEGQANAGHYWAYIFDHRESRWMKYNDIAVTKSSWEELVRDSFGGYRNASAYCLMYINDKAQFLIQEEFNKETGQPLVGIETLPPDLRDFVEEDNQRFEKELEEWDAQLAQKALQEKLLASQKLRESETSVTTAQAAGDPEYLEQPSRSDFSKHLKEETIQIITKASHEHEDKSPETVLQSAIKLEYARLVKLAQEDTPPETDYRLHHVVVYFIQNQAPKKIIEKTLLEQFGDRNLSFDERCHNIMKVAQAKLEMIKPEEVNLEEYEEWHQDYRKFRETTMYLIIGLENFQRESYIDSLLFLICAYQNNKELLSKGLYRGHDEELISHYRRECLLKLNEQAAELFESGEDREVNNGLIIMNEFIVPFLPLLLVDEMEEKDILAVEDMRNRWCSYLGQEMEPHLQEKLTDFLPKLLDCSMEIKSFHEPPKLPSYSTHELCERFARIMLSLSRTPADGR
Method in brief: as §1

USP28 = target: T3, USP28 (UniProt Q96RU2)
T3 sequence (whole entry): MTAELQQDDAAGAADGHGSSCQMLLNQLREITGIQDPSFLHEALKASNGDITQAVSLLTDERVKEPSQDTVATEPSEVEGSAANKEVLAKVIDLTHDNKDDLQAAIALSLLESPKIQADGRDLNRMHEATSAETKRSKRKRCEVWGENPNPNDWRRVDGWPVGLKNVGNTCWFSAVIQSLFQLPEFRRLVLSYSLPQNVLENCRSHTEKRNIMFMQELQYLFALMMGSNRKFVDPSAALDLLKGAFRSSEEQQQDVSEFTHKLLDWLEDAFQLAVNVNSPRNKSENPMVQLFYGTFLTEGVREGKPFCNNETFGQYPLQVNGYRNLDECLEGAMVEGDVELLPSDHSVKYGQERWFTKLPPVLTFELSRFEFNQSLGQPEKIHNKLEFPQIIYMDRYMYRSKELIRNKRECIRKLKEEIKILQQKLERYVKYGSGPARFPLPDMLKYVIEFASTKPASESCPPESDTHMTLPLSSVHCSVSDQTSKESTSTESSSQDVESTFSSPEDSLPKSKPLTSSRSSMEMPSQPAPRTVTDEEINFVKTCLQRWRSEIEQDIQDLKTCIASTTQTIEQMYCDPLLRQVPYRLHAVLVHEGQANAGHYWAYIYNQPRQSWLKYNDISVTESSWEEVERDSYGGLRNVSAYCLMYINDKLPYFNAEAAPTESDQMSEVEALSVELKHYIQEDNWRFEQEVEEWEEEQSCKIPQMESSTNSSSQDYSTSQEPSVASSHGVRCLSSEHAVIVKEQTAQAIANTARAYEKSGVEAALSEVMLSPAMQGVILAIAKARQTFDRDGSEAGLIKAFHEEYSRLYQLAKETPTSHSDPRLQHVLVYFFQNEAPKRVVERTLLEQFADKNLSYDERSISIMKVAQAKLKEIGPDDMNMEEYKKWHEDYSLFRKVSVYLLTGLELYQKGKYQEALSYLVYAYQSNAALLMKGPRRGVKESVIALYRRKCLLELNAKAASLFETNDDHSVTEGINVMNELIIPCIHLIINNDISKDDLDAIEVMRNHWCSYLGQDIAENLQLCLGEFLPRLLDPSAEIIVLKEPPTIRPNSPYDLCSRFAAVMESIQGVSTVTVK
Method in brief: as §1

Measured: log2 ratio of Biotin-Ahx-Ub-VS probe labelling

O=C(CCl)NCCc1cccc2ccccc12
inactive: USP19 0.0202 | USP24 -0.0928 | USP25 -0.0781 | USP28 -0.212

From the supplement of paper PMC11732987, “Enantioselective OTUD7B fragment discovery through chemoproteomics screening and high-throughput optimisation” (Communications Chemistry, 2025)
